{"source": "ChEMBL document CHEMBL2218924", "about": "“A broad activity screen in support of a chemogenomic map for kinase signalling research and drug discovery” (Biochem J, 2013)", "key": {"[1]": {"molecular_target": "T1, Serine/threonine-protein kinase TBK1 (Homo sapiens) (UniProt Q9UHD2)", "T1 sequence (whole entry)": "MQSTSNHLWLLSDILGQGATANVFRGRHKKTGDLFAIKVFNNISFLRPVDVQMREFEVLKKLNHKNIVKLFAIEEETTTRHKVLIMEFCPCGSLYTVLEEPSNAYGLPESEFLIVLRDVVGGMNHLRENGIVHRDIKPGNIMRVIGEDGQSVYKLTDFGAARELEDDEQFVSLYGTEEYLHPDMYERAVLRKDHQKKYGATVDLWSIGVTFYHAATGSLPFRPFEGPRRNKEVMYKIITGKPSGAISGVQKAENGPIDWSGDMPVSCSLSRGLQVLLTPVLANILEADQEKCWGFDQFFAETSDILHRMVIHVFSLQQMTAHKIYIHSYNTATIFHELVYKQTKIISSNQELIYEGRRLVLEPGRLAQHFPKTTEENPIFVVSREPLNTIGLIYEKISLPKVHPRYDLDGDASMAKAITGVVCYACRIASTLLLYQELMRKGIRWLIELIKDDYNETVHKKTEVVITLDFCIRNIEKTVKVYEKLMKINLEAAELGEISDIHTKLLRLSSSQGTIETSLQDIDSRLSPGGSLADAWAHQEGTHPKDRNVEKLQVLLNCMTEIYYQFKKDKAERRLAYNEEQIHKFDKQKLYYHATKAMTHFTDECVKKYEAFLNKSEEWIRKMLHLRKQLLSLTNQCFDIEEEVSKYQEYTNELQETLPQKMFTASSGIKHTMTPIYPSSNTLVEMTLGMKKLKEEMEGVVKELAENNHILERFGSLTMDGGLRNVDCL", "settings": "at 10 µM"}, "[2]": {"molecular_target": "T2, TGF-beta receptor type-1 (Homo sapiens) (UniProt P36897)", "T2 sequence (whole entry)": "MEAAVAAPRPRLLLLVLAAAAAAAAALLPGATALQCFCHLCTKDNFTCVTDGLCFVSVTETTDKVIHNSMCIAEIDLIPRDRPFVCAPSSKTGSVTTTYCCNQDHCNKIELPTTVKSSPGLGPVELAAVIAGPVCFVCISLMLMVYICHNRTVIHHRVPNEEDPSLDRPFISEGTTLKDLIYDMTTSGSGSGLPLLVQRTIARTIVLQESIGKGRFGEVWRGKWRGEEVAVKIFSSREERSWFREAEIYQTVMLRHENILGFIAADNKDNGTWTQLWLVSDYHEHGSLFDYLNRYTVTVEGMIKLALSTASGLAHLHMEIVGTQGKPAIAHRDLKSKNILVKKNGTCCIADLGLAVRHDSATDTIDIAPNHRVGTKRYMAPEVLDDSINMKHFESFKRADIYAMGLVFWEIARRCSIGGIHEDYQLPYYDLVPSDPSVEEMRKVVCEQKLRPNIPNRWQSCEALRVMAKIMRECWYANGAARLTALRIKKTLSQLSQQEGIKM", "settings": "at 1 µM"}, "[3]": {"molecular_target": "T2, TGF-beta receptor type-1 (Homo sapiens)", "settings": "at 10 µM"}, "[4]": {"molecular_target": "Insulin-like growth factor 1 receptor (Homo sapiens) (UniProt P08069)", "sequence (P08069 31-736 limits assumed)": "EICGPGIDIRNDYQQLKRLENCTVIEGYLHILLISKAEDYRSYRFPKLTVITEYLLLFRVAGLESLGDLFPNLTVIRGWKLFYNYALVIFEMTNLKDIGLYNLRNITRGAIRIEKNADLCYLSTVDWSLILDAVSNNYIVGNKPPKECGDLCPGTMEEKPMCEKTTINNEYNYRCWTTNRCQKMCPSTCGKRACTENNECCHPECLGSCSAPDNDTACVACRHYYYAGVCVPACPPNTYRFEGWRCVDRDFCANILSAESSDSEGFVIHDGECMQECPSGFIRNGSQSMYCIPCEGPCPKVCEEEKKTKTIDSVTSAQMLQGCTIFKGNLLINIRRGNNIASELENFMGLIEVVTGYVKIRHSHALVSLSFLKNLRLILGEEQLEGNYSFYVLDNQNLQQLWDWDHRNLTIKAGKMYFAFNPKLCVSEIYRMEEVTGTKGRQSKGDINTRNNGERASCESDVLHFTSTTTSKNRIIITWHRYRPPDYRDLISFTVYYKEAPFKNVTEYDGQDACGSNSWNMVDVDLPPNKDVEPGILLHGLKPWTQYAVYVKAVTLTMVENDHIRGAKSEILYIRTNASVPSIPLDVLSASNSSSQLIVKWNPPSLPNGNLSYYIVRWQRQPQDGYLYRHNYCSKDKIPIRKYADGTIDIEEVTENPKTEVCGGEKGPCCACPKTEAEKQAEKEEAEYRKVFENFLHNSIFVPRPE", "sequence (P08069 741-1367 limits assumed)": "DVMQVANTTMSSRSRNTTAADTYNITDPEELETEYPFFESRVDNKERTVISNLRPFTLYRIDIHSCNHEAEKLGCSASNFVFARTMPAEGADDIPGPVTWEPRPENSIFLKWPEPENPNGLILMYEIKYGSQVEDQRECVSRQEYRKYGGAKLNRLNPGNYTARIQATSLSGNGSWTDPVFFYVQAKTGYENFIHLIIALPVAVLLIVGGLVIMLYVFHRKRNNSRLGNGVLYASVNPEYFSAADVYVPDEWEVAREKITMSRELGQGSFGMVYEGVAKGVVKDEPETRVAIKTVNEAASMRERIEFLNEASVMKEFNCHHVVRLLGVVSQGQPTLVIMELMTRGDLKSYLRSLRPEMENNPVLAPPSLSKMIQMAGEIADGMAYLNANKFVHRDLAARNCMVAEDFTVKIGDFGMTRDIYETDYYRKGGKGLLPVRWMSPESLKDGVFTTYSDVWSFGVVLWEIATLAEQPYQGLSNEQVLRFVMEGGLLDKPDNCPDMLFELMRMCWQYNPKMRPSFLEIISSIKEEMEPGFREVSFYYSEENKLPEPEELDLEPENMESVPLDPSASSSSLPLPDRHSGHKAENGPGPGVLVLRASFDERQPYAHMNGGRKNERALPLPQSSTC", "settings": "at 1 µM"}, "[5]": {"molecular_target": "Insulin-like growth factor 1 receptor (Homo sapiens) (UniProt P08069)", "settings": "at 10 µM"}, "[6]": {"molecular_target": "T3, Inhibitor of nuclear factor kappa-B kinase subunit alpha (Homo sapiens) (UniProt O15111)", "T3 sequence (whole entry)": "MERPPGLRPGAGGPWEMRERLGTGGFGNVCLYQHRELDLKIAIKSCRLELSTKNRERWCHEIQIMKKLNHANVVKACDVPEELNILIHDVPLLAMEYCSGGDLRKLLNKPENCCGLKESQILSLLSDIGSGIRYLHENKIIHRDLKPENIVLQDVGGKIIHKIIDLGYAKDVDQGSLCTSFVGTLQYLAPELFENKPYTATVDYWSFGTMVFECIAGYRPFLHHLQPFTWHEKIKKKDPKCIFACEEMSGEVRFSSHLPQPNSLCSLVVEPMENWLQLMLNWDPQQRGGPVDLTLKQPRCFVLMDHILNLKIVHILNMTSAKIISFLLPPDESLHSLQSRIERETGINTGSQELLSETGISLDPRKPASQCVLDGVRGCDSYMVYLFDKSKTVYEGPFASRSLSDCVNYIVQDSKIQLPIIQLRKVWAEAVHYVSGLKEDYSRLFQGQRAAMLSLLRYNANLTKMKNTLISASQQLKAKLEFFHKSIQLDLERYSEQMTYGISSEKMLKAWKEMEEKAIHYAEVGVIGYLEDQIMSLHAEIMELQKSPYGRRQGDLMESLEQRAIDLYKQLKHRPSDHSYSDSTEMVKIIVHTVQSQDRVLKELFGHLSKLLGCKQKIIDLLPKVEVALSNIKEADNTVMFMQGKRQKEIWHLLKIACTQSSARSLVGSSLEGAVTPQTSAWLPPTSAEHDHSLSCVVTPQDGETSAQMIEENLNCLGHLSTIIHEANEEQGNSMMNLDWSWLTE", "settings": "at 1 µM"}, "[7]": {"molecular_target": "T3, Inhibitor of nuclear factor kappa-B kinase subunit alpha (Homo sapiens)", "settings": "at 10 µM"}, "[8]": {"molecular_target": "T4, Inhibitor of nuclear factor kappa-B kinase subunit beta (Homo sapiens) (UniProt O14920)", "T4 sequence (whole entry)": "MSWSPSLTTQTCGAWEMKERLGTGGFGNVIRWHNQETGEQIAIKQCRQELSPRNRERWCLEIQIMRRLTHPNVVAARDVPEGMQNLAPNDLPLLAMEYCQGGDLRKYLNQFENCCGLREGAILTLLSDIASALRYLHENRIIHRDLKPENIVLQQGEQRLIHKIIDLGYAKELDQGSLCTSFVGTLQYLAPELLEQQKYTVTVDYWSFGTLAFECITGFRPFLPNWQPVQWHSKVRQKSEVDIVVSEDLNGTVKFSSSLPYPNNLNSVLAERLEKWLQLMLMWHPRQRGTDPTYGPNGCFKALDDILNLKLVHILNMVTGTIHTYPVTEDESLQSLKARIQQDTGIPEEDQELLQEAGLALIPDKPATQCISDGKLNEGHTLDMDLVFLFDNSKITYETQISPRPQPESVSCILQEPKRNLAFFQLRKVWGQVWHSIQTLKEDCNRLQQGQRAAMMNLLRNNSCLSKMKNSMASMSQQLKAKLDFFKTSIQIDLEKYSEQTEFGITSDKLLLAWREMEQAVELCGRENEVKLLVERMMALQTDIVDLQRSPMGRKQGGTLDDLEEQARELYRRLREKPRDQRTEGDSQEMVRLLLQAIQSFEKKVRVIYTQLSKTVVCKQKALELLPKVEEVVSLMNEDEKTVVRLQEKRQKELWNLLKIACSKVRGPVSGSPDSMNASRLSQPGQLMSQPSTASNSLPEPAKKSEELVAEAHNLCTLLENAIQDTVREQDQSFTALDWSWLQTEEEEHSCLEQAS", "settings": "at 1 µM"}, "[9]": {"molecular_target": "T4, Inhibitor of nuclear factor kappa-B kinase subunit beta (Homo sapiens)", "settings": "at 10 µM"}, "[10]": {"molecular_target": "Insulin receptor (Homo sapiens) (UniProt P06213)", "sequence (P06213 28-758 limits assumed)": "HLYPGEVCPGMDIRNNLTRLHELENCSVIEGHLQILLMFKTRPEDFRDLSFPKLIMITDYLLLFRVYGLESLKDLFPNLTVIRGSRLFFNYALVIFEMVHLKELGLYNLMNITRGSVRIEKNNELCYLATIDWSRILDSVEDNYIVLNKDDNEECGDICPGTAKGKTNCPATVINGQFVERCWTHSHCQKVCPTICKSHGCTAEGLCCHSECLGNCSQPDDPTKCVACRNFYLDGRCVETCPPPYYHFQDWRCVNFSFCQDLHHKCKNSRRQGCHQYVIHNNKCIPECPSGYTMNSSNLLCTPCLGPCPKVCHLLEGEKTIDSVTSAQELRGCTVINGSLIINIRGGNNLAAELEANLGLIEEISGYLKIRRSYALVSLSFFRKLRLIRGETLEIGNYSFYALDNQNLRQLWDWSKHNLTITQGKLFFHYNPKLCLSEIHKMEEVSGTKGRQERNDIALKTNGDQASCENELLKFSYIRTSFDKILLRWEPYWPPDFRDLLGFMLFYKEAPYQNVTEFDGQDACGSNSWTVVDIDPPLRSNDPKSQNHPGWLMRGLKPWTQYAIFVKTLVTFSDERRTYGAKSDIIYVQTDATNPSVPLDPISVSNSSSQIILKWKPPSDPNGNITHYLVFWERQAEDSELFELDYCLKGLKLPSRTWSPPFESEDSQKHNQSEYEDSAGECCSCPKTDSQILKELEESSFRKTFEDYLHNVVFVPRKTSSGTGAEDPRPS", "sequence (P06213 763-1382 limits assumed)": "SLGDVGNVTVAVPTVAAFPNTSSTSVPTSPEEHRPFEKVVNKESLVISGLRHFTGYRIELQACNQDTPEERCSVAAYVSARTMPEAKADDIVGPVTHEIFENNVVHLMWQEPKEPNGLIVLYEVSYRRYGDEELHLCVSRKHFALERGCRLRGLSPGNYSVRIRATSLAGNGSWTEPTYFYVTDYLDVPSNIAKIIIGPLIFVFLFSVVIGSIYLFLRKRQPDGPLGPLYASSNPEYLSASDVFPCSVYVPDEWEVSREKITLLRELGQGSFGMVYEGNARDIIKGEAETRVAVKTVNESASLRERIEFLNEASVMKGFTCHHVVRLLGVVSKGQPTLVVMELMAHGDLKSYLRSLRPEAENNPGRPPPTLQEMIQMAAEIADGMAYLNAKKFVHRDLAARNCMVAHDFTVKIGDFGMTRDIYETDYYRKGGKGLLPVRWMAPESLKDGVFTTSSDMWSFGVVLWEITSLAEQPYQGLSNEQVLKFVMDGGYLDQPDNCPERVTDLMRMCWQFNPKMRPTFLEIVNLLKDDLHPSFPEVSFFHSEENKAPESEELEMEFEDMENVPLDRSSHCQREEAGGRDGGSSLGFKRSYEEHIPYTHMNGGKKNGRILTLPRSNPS", "settings": "at 1 µM"}}}
{"smiles": "CC(C)n1cnc2/c(=N/c3cccc(Cl)c3)nc(NCCO)[nH]c21", "values": [{"measurement": "residual activity", "setting": "[1]", "result": 33, "unit": "%"}, {"measurement": "residual activity", "setting": "[2]", "result": 79, "unit": "%"}, {"measurement": "residual activity", "setting": "[3]", "result": 85, "unit": "%"}, {"measurement": "residual activity", "setting": "[4]", "result": 72, "unit": "%"}, {"measurement": "residual activity", "setting": "[5]", "result": 31, "unit": "%"}, {"measurement": "residual activity", "setting": "[6]", "result": 114, "unit": "%"}, {"measurement": "residual activity", "setting": "[7]", "result": 98, "unit": "%"}, {"measurement": "residual activity", "setting": "[8]", "result": 102, "unit": "%"}, {"measurement": "residual activity", "setting": "[9]", "result": 85, "unit": "%"}, {"measurement": "residual activity", "setting": "[10]", "result": 83, "unit": "%"}]}
